This excerpt belongs to a sample that is enriched for hits.
aSyn yeast rescue: alpha-synuclein toxicity suppression in yeast | S. cerevisiae alpha-synuclein toxicity rescue, BacTiter-Glo growth, 24 h | Potency, µM (highest dose often 46.1 µM), most hits filed as activators | hit rate 0.02% among 94,000; active = well fitted activation curve with a large enough effect; note: 0% is about no effect
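Growth restoration measured by BacTiter-Glo luminescence after 24 hr at 30 deg C; alpha-synuclein yeast, raffinose-pregrown to mid-log, were added at OD600=0.02 in galactose medium onto pinned compounds.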
* marks the source's active call; other numbers are inactive results; i = inactive. Potency is the fitted concentration of half-maximal effect.

SMILES | aSyn yeast rescue
O=C1NC(Cc2ccccc2)c2nc3ccc(F)cc3c(=O)n2-c2ncccc21 (stereo not given) | i
Cc1ccnc(NC(=O)c2c(C)oc3ncn(CC(C)C)c(=O)c23)c1 | i
c1ccc(Nc2c(-c3ccccc3)nc3ncccn23)cc1 | i
O=C(CSc1n[nH]c(=O)n1-c1ccccc1)Nc1ccccc1 | i
COC(=O)N/N=C/c1ccc(OS(=O)(=O)c2ccc(C)cc2)c(OC)c1 | i
COc1ccc(NC(=O)c2c(NCc3ccc(C)o3)sc3c2CCC(C)C3)cc1 (stereo not given) | 14.1µM*
Cc1cccc2sc(N(Cc3cccnc3)C(=O)c3ccco3)nc12 | i
CC(O)C(NS(=O)(=O)c1ccc(Cl)cc1)C(=O)OCC(=O)Nc1cccnc1Cl (stereo not given) | i
O=C(c1ccc2c(c1)N(Cc1cccc(Cl)c1)C(=O)c1ccccc1S2(=O)=O)N1CCCC1 | i
CCOC(=O)c1cc2c(=O)n3ccccc3nc2n(CC2CCCO2)c1=NC(=O)c1cccc(C)c1 (stereo not given) | i
COc1ccc(-n2cc(C(=O)NC(C)c3ccccc3)c3ccccc3c2=O)cc1 (stereo not given) | i
Cc1ccc(SCCC(=O)N/N=C/c2ccncc2)cc1 | i
O=C(Nc1ccc(O)cc1)c1cccc(S(=O)(=O)N2CCOCC2)c1 | i
Cc1ccc(/C=C(\C#N)c2nc3ccccc3c(=O)[nH]2)cc1 | i
Cc1c(Cl)ccc2sc(N3CCN(C(=O)C(C)C)CC3)nc12 | i
Cc1cc(C)c2nc(N(Cc3cccnc3)C(=O)Cc3ccccc3)sc2c1 | 12.6µM*
Cc1cc(=O)n2nc(N3CCCC(C(=O)NCc4ccccc4C)C3)sc2n1 (stereo not given) | i
CCc1noc(C)c1C(=O)NNC(=O)c1ccccc1F | i
O=C(Nc1cccc(-c2ccc(N3CCCCC3)nn2)c1)c1ccc(Br)o1 | i
O=C(Cc1ccccc1F)N1CCC(c2nc3c(nnn3Cc3ccc(F)cc3)c(=O)[nH]2)CC1 | i
Cc1ccc(Nc2nc(=O)c3cc([N+](=O)[O-])ccc3s2)cc1 | i
Cc1ccc(S(=O)(=O)c2cn(C)c3cc(N4CCCCC4)c(F)cc3c2=O)cc1 | i
COc1ccc(C)cc1Nc1nc(N)c2cc(OC)c(OC)cc2n1 | i
O=C(O)c1cc(Cl)ccc1-c1ccc(/C=C/c2cc(C(F)(F)F)[nH]c(=O)n2)o1 | i
CC(NC(=O)c1ccc(F)cc1)C(=O)NC1=NCCS1 (stereo not given) | i
SMILES | aSyn yeast rescue
Cn1c(/C(C#N)=C/c2ccc(C(F)(F)F)cc2)nc2ccccc21 | 2.51µM*
NC(=O)CSc1nnc(-c2cnccn2)n1Cc1ccco1 | i
CCN(CC)S(=O)(=O)c1ccc2c(c1)N(CC(=O)N1CCN(c3cccc(C(F)(F)F)c3)CC1)C(=O)CO2 | i
Cc1cc(C)c2nc(N(Cc3cccnc3)C(=O)c3cccs3)sc2c1 | i
Cc1cccc2sc(N(Cc3cccnc3)C(=O)CCc3ccccc3)nc12 | i
COC(=O)c1cc(C(=O)OC)cc(N2C(=O)CC(NNC(=O)c3ccc(C)cc3)C2=O)c1 (stereo not given) | i
COc1ccccc1NC(=O)Nc1cc(C(C)(C)C)nn1C | i
COc1ccccc1N(CC1CO1)S(=O)(=O)c1ccc(C)cc1 (stereo not given) | i
COc1ccc(CNc2oc(-c3ccc(COc4ccc(Cl)cc4)o3)nc2C#N)cc1 | i
O=C(Nc1ccccc1N1CCCCC1)c1ccc([N+](=O)[O-])o1 | i
Cc1ccc2ncc(C(=O)c3ccc(C)c(C)c3)c(S(=O)(=O)c3ccc(F)cc3)c2c1 | i
Cc1ccc2nc(N(Cc3cccnc3)C(=O)Cc3ccccc3)sc2c1 | i
CC1CCN(C(=O)CCn2c(=O)oc3ccc(Cl)cc32)CC1 | i
O=c1cc(CN2CCN(c3ccccc3F)CC2)c2cc(O)c(-c3ccccc3)cc2o1 | i
COc1ccc(OCCC(=O)OCC(=O)Nc2cccc(S(=O)(=O)N3CCOCC3)c2)cc1 | i
O=C(COc1ccc(F)cc1)OCc1cc(=O)n2nc(C3CC3)sc2n1 | i
O=c1oc2ccc3ccccc3c2cc1-c1nnc(Nc2ccccc2F)s1 | i
Cc1ccc(CN(Cc2ccco2)C(=O)c2ccc(Cl)cc2Cl)cc1 | i
Cc1cccc2sc(N(Cc3cccnc3)C(=O)Cc3ccccc3)nc12 | 10µM*
COc1ccccc1NC(=O)c1c(NCc2ccc(C)o2)sc2c1CCC(C)C2 (stereo not given) | i
Cc1ccc(CNC(=O)c2ccc3c(c2)nc2n3CCOC2)cc1 | i
Cc1cc(C)cc(NC(=O)Cn2c(-c3cncs3)nc3ccccc32)c1 | i
CN(c1nc2ccccc2[nH]c1=O)C1CCCCC1 | i
CCNC(=O)C(C)NC(=O)C1=NN(c2ccccc2)C(=O)CC1 (stereo not given) | i
O=S(=O)(/C(=C/c1ccc(C(F)(F)F)cc1)c1nc2ccccc2[nH]1)c1ccccc1 | i
SMILES | aSyn yeast rescue
CCN1CCN(C(c2ccc(OC)cc2)c2c(O)cc(C)n(Cc3ccco3)c2=O)CC1 (stereo not given) | i
COc1cccc(-n2c(-c3ccc(C)cc3)cc3c2CC(C)(C)CC3=O)c1 | i
Cc1cn2c(=O)cc(COc3cccc(NC(=O)c4cccc(F)c4)c3)nc2s1 | i
Cc1cc(O)c(C(c2ccccc2)N2CCC(C)CC2)c(=O)n1Cc1ccco1 (stereo not given) | i
CC(C)(C)OC(=O)N1CCC(c2c(C(=O)Nc3ccc4c(c3)OCCO4)cnn2-c2ccccc2)CC1 | i
CCc1cnc2c(c1SCC(=O)N1CCCCC1)c(=O)n(C)c(=O)n2C | i
COc1cc2ccccc2cc1C(=O)N1CCN(c2nc3c(C)cc(C)cc3s2)CC1 | i
Nc1c(Br)cc(Br)c2c1[nH]c(=O)c1ccccc12 | i
CS(=O)(=O)Cc1ccc(C(=O)Nc2cccc(-c3nc4ccccc4[nH]3)c2)cc1 | i
CC(NC(=O)COC(=O)C1CCC1)c1ccccc1 (stereo not given) | i
Cc1ccc(NC(=O)CN(C)Cc2cccs2)cc1Cl | i
COc1ccc(C2C(=O)N(C3CCCCC3)CC(=O)N2CCC2=CCCCC2)cc1 (stereo not given) | i
O=C(O)CCC(=O)Nc1sc2c(c1C(=O)Nc1ccccc1)CCCCC2 | i
COc1ccc(C)cc1S(=O)(=O)N1CCN(c2cccc(Cl)c2)CC1 | i
COc1cc2nc3n(c(=O)c2cc1OC)-c1cc2ccccc2cc1C(=O)NC3CC(C)C (stereo not given) | i
O=C(O)c1cc(-c2ccc3c(c2)OCCO3)n[nH]1 | i
COc1ccc(C(=O)N2CCN(c3nc4c(C)c(Cl)ccc4s3)CC2)c(OC)c1 | 15.8µM*
CCOc1ccc(NC(=O)c2c(NCc3ccc(C)o3)sc3c2CCCCC3)cc1 | i
COc1ccc(-c2cc(C)no2)cc1S(=O)(=O)N1CCN(c2ccc(C(C)=O)cc2)CC1 | i
CC(=O)c1ccc(NC(=O)C2CCCN(C(=O)c3ccc(Cl)cc3)C2)cc1 (stereo not given) | i
O=C(NCc1nnnn1-c1ccccc1)c1ccc2ccccc2c1 | i
